About 79,000 compounds went through this panel and 15% of them were active in at least one assay; those are over-represented in the sample as a whole. Unmarked numbers belong to inactive results. The source made the active and inactive calls. Cut-off read from the data, not from the text of the source: active = growth inhibition above about 70%; inactive = the rest.

Experiment [1] can be described thus: NCI Yeast Anticancer Drug Screen. Data for the rad50 strain (AID 155).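 Note: 0% = growth of vehicle-only cultures of the same strain.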 The conditions noted are these: S. cerevisiae rad50 strain growth inhibition; at 50.0 µM; active compounds read high. The method in brief:
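Vehicle-treated cultures provide the reference for the growth inhibition reported for compound-exposed, repair-deficient yeast.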

Experiment [2] can be described thus: NCI Yeast Anticancer Drug Screen. Data for the mec2-1 strain (AID 157). The conditions noted are these: S. cerevisiae mec2-1 strain, at 50.0 µM, active compounds read high. The method in brief: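 Cells of the genetically defined mec2-1 yeast strain are incubated with test compound. Inhibition of growth is calculated against vehicle-treated controls.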
Experiment [3] in a line: NCI Yeast Anticancer Drug Screen. Data for the sgs1 mgt1 strain (AID 161).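 Note: 0% = growth of cultures given vehicle only.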 As to conditions: S. cerevisiae sgs1 mgt1 strain, at 50.0 µM, active compounds read high. The method in brief:
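Mutant yeast exposed to compound; growth scored against vehicle-only wells.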

Experiment [4] can be described thus: NCI Yeast Anticancer Drug Screen. Data for the cln2 rad14 strain (AID 165).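 Note: 0% = growth equal to vehicle treated cultures.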 As to conditions: S. cerevisiae cln2 rad14 strain, at 50.0 µM, active compounds read high. In a few lines: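 The screen exposed genetically defined yeast (cln2 rad14) to test compounds and scored growth inhibition relative to vehicle-treated controls.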
The nature of experiment [5]: NCI Yeast Anticancer Drug Screen. Data for the bub3 strain (AID 167). As to conditions: S. cerevisiae bub3 mutant strain, at 50.0 µM, active compounds read high. The method in brief:
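Mutant yeast screening strain plus compound; vehicle-treated cultures serve as the 0% inhibition reference.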

Experiment [6] can be described thus: NCI Yeast Anticancer Drug Screen. Data for the mlh1 rad18 strain (AID 175). As to conditions: S. cerevisiae mlh1 rad18 strain growth inhibition; at 50.0 µM; active compounds read high. In a few lines: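 Compound-treated yeast growth, normalised to vehicle controls. Strain bears defined DNA repair mutations.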

Consider `COC1C(OC(=O)/C=C/C=C/C=C/C=C\C(=O)O)CCC2(CO2)C1C1(C)OC1CC=C(C)C` (stereo not given), for which the growth inhibition is 9.95% in experiment [1]; -1% in experiment [2]; -19.3% in experiment [3]; 0.95% in experiment [4]; -8.7% in experiment [5]; 24.1% in experiment [6].
Consider `CC1NC1(c1ccccc1)n1ccnc1` (stereo not given), for which the growth inhibition in experiment [1] was 13.4%; in experiment [2] it was -18.1%; in experiment [3], 5.8%; in experiment [4] it was -14.5%; in experiment [5], 11.4%; in experiment [6] it was 3.4%.
With `Cc1ccc(C(=O)O[C@H](C(=O)O)[C@H](OC(=O)c2ccc(C)cc2)C(=O)O)cc1`, the growth inhibition in experiment [1] is 18.1%; in experiment [2], -4.05%; in experiment [3] it was -19.6%; in experiment [4], 10.4%; in experiment [5], 2.6%; in experiment [6], -11.1%.
For `Oc1ccccc1C=NCCN=Cc1ccccc1O.[Cu]`, the growth inhibition in experiment [1] is 15.4%; in experiment [2], -25.9%; in experiment [3], -4.75%; in experiment [4], -36.4%; in experiment [5] it was 3.55%; in experiment [6] it was -7.7%.
For the molecule `CS(=N)(=O)CCC(N)C(=O)O` (stereo not given) (tested in a mixture with another compound), the growth inhibition in experiment [1] is 4.7%; in experiment [2], 21.2%; in experiment [3], -12.8%; in experiment [4], -1.95%; in experiment [5], 17.8%; in experiment [6], 2.1%.
On to `CNCCc1ccc(O)cc1`, for which the growth inhibition is -9.2% in experiment [1]; -1.85% in experiment [2]; -0.75% in experiment [3]; -23.3% in experiment [4]; 1.35% in experiment [5]; -0.65% in experiment [6].
With `CN1CCC[N+](C)=C1c1ccc(N(C)C)cc1`, the growth inhibition in experiment [1] was -22.7%; in experiment [2] it was -12.3%; in experiment [3], -4.5%; in experiment [4], -14.2%; in experiment [5], -10.1%; in experiment [6], -7.15%.
With `CCOP(=O)(Cc1ccc(Cl)cc1)OCC`, the growth inhibition in experiment [1] is 33.8%; in experiment [2] it was 7.9%; in experiment [3], 17.6%; in experiment [4], 21.4%; in experiment [5], 15.2%; in experiment [6], 8.05%.
For the molecule `Cc1ccccc1/C(=C/c1ccc([N+](=O)[O-])cc1)C(=O)Nc1ccc(S(=O)(=O)F)cc1`, the growth inhibition in experiment [1] was 97.1% (active); in experiment [2] it was 95.5% (active); in experiment [3], 96.3% (active); in experiment [4] it was 96.3% (active); in experiment [5], 96.5% (active); in experiment [6] it was 97.5% (active).
Consider `Cc1cc(=O)oc2cc(OC(=O)N(C)C)c(Cl)cc12`, for which the growth inhibition in experiment [1] was -0.5%; in experiment [2], -11.3%; in experiment [3], 17.4%; in experiment [4] it was 24.4%; in experiment [5] it was 18.2%; in experiment [6], 10.3%.
For the molecule `CCC(C(C)C)C1NC1C(C)C1CCC2C3CC=C4CC(OC(C)=O)CCC4(C)C3CCC12C` (stereo not given), the growth inhibition in experiment [1] is 95.8% (active); in experiment [2], 99.2% (active); in experiment [3] it was 99.1% (active); in experiment [4] it was 98.3% (active); in experiment [5] it was 98.6% (active); in experiment [6] it was 98.7% (active).
As for `CC(=O)OC1CCC2(C)C(=CCC3C4C/C(=C\N5CCCC5)C(=O)C4(C)CCC32)C1` (stereo not given), the growth inhibition was 51% in experiment [1]; 99% (active) in experiment [2]; 46.8% in experiment [3]; 98.8% (active) in experiment [4]; 97.2% (active) in experiment [5]; 95.3% (active) in experiment [6].
For `CCCCC(CC)COP(OCC(CC)CCCC)OCC(CC)CCCC` (stereo not given), the growth inhibition in experiment [1] is 22.1%; in experiment [2], -14.4%; in experiment [3], -18.9%; in experiment [4], -37.5%; in experiment [5], -7.25%; in experiment [6], -6.95%.
As for `CCOC(=N)CC(O)C(Cl)(Cl)Cl` (stereo not given), the growth inhibition in experiment [1] is -2.05%; in experiment [2] it was 1.7%; in experiment [3] it was -10.1%; in experiment [4] it was -47.2%; in experiment [5], 22%; in experiment [6], -6.25%.
On to `CCCCOC(=O)c1ccccc1C(=O)OCc1ccccc1`, for which the growth inhibition in experiment [1] was -3.45%; in experiment [2], -11.7%; in experiment [3], -2.85%; in experiment [4], -43.7%; in experiment [5], 2.8%; in experiment [6], -5.25%.
In the case of `O=[N+]([O-])c1ccc(Cl)c(OCCCOc2ccc(S(=O)(=O)F)cc2)c1`, the growth inhibition in experiment [1] was -8.7%; in experiment [2], -6.9%; in experiment [3] it was 8.05%; in experiment [4], 3.7%; in experiment [5], -3.75%; in experiment [6], 7.85%.
As for `CN(/N=C/c1ccnc2ccccc12)c1c([N+](=O)[O-])cc([N+](=O)[O-])cc1[N+](=O)[O-]`, the growth inhibition is -0.25% in experiment [1]; -4.65% in experiment [2]; -18.8% in experiment [3]; 18.9% in experiment [4]; -10% in experiment [5]; -8.4% in experiment [6].
For the molecule `Nc1ccc([As](=O)(O)O)cc1`, the growth inhibition is 27.8% in experiment [1]; 19.8% in experiment [2]; 14.9% in experiment [3]; 11.8% in experiment [4]; 7.9% in experiment [5]; 21.3% in experiment [6].
Consider `C1NCC2CNCC1O2`, for which the growth inhibition in experiment [1] is 3.2%; in experiment [2] it was -12.4%; in experiment [3] it was -7.95%; in experiment [4] it was 6.35%; in experiment [5] it was 7.9%; in experiment [6], -3.15%.
As for `Cc1cc(CCl)cc(=O)[nH]1`, the growth inhibition in experiment [1] is -9.75%; in experiment [2], -0.7%; in experiment [3] it was -7.55%; in experiment [4], -8.9%; in experiment [5], -20.6%; in experiment [6], 12.2%.

The values above are taken from PubChem BioAssay (NCI).
